G9a inh: qHTS Assay for Inhibitors of Histone Lysine Methyltransferase G9a; Histone-lysine N-methyltransferase EHMT2 (Homo sapiens), Q96KQ7; G9a H3K9 monomethylation, AlphaScreen, 2 h; AID 504332, 2011; actives 8.8% (n = 350,000); Potency, µM (highest dose often 102 µM), hits mostly inhibitors; further: nearly all actives have a fitted effect of over 75% in size
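Methyltransferase reactions run at room temperature for 2 h (20 nM enzyme, 500 nM biotin-H3K9 peptide, 20 uM SAM) after a 15 min compound preincubation; product detected by AlphaScreen beads and anti-H3K9me1 antibody.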
PLK1 PBD block: qHTS for Inhibitors of PLK1-PDB (polo-like kinase 1 - polo-box domain): Primary Screen. AID 720504, 2013. Plk1 PBD binding of FITC phosphopeptide, fluorescence polarization. actives 2.8% (n = 360,000). Potency, µM, most hits filed as inhibitors; further: series mostly up to about 57 µM; nearly all actives have a fitted effect of over 65% in size
Sfp inh: qHTS Assay for Inhibitors of Bacillus subtilis Sfp phosphopantetheinyl transferase (PPTase). 4'-phosphopantetheinyl transferase ffp (Bacillus subtilis), Q9F4F7. Biochemical Sfp PPTase activity, qHTS. Potency, µM, most hits filed as inhibitors. actives 3.5% (n = 310,000). AID 1490, 2009;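 further: the enzyme is Sfp with the accession as filed and its product quenches rhodamine fluorescence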
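Sfp 15 nM + cpd, 15 min RT; start w/ rhodamine-CoA 5 uM, BHQ-2-YbbR 12.5 uM (final); 50 mM Hepes pH 7.6, 10 mM MgCl2, 0.01% NP-40, 0.01% BSA; read 525/598 nm at 0 and 30 min.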
HP1b binding inh: HTS for Inhibitors of HP1-beta Chromodomain Interactions with Methylated Histone Tails. Chromobox protein homolog 1 (Homo sapiens), P83916. AlphaScreen HP1-beta / biotin-H3K9me3 peptide binding. Potency, µM (doses to about 114 µM), actives largely listed as inhibitors. actives 0.56% (n = 390,000). AID 540317, 2011; further: nearly all actives have a fitted effect of over 70% in size
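Compound inhibition of the preformed complex between 50 nM HP1-beta and 50 nM biotinylated H3K9me3 peptide was read by AlphaScreen. Buffer was PBS pH 7.4 with 0.01% Tween-20. Incubations ran 30 min at room temperature, with 10 ug/mL donor/acceptor beads.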
JMJD2A Tudor inh: qHTS Assay for Inhibitors of JMJD2A-Tudor Domain. Potency, µM (series often up to 114 µM), usual class: inhibitors. Lysine-specific demethylase 4A (Homo sapiens), O75164. actives 4.4% (n = 390,000). AID 504339, 2011. AlphaScreen JMJD2A-Tudor / H3K4me3 peptide binding; further: nearly all actives have a fitted effect of over 50% in size
BAZ2B inh: qHTS Assay for Inhibitors of BAZ2B; AlphaScreen BAZ2B-H3K14Ac peptide displacement; Potency, µM (doses to about 114 µM), usual class: inhibitors; actives 4.4% (n = 360,000); further: nearly all actives have a fitted effect of over 60% in size
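AlphaScreen displacement: compounds (up to 110uM) incubated 30 min at room temperature with a preformed 50 nM BAZ2B/50 nM biotinylated H3K14Ac peptide complex in PBS pH 7.4 with Tween-20. Donor and acceptor beads at 10 ug/mL final added, 20 min light-protected before reading.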
Hits are given with their value; n = inactive; u = inconclusive; x = not tested or not shown; [ ] = dose if it differs, or a comment. In the library only some 12% were active in any assay of this set; here they are far more common. The call rests on the fitted dose curve; in most records, active means well fitted curve in the direction sought with a large enough effect; inconclusive means small, poorly fitted or top-dose-only effect, or another doubt; inactive means no such curve, though single readings can be large; an effect the other way counts as inactive or inconclusive.

SMILES	G9a inh	PLK1 PBD block	Sfp inh	HP1b binding inh	JMJD2A Tudor inh	BAZ2B inh
O=C(Nc1nccs1)C1CCCN(S(=O)(=O)c2cccnc2)C1 (centres undefined)	n	21.2µM	n	n	u	n
CC(C)Cn1c(=O)c2ccccc2n2c(CCC(=O)N3CCN(c4ccccc4)CC3)nnc12	n	x	x	n	n	n
O=C(Oc1ccc(N(C(=O)c2ccncc2)S(=O)(=O)c2ccc(F)cc2)cc1)c1ccncc1	45µM	u	n	n	n	n
COc1cc(C(c2nnnn2C(C)(C)C)N2CCN(c3nc4ccccc4s3)CC2)ccc1O (centres undefined)	2.2µM	n	25µM	u	u	u
COc1ccc(Br)cc1CNc1ccc(S(N)(=O)=O)cc1	n	n	n	n	n	n
COc1ccc(NCc2ccccc2[N+](=O)[O-])cc1OC	11.2µM	n	n	u	50.1µM	50.1µM
Cc1ccc2c(c1)N(CC(=O)NCc1cccc(Cl)c1)C(=O)c1cccnc1O2	n	x	x	n	n	n
CCOc1ccc(NC(=O)c2c(NC(=O)c3ccco3)sc3c2CCC(C(C)(C)C)C3)cc1 (centres undefined)	n	x	x	n	n	n
O=C(COC(=O)[C@@H]1CCCN1S(=O)(=O)c1ccccc1F)c1ccccc1	n	n	n	n	n	n
O=C(NCCc1ccccc1)c1ccc(-c2ccccc2Cl)o1	45µM	n	n	n	n	n
Cc1cc(N=NC(=O)c2ccccc2)ccc1O	u	u	50µM	n	n	u
O=C(CSc1ccc(-c2cccnc2)nn1)c1ccc([N+](=O)[O-])cc1	22µM	n	n	n	n	n
CCCCn1cc(S(=O)(=O)c2ccc(OC)cc2)c(=O)c2cc(CC)ccc21	n	x	x	n	n	n
CC(=O)N1c2ccccc2[C@@H](C)[C@@H]1C	n[0.501 µM]	n	x	n	n	n
O=C(CCN1CCCC1Cc1ccccc1)c1ccc2c(c1)OCCO2 (centres undefined)	2.8µM	21µM	50µM	u	89µM	u
S=c1[nH]nc(CNc2ccc(Cl)cc2)n1Cc1ccccc1	u	n	n	n	n	n
Cc1nn(Cc2ccc(C(=O)NC(C)(C)C)o2)c(C)c1Br	u	n	56µM	n	n	n
O=C(N/N=C/c1ccc(-c2ccc([N+](=O)[O-])cc2)o1)C(O)c1ccccc1 (centres undefined)	u	n	n	n	n	n
C/C(=N\Nc1ccc(S(N)(=O)=O)cc1[N+](=O)[O-])c1ccccc1O	n	n	n	n	n	n
CCOC(=O)c1sc(NC(=O)CCN2CC(C)OC(C)C2)c(C(=O)OCC)c1C (centres undefined)	44.7µM	x	n	x	x	n
CCc1ccc(OC(=O)CSc2nnc(-c3ccc(OC)c(OC)c3)o2)cc1	n	x	x	n	n	u
COc1cc(OC)c(NC2(c3ccccc3)C(=O)c3ccccc3C2=O)cc1Cl	12.6µM	x	x	u	20µM	22.4µM
CCOc1cc(CNc2ccc3c(c2)CCC3)ccc1OC	45µM	x	n	x	x	u
N#Cc1c(NC(=O)CSc2nc3c(c(C(F)(F)F)n2)CCc2ccccc2-3)sc2c1CCCC2	11.2µM	u	n	n	n	n
CCOC(=O)c1c(NC(=O)CSc2nnc(-c3ccncc3)n2Cc2ccco2)sc(C)c1C	50µM	n	n	n	u	u
SMILES	G9a inh	PLK1 PBD block	Sfp inh	HP1b binding inh	JMJD2A Tudor inh	BAZ2B inh
CN(C)c1ccc(CN2CCC(C(N)=O)CC2)cc1	14.1µM	n	n	n	22.4µM	22.4µM
Cc1ccccc1NCC(=O)c1ccc(Br)cc1	u	n	44.7µM	n	n	u
COCC(C)NS(=O)(=O)c1ccc(C(=O)NC(Cc2ccccc2)c2ccccc2)cc1 (centres undefined)	n	n	n	n	n	n
Cc1ccc(C)n1-c1ccc(-c2ccn[nH]2)cc1	u	n	n	n	n	n
CCOc1ccccc1-c1nnc2n1N=C(c1ccc(OC)cc1)CS2	x	x	n	x	n	x
COc1ccc(/C(C)=N/NC(=O)CNC(=O)/C=C\c2ccco2)cc1	n	u	n	n	u	79µM
Cc1cccc(S(=O)(=O)c2cn(Cc3ccc(F)cc3)c3cc(N4CCOCC4)c(F)cc3c2=O)c1	n	x	x	n	n	n
N#Cc1cccc(OC2=NS(=O)(=O)c3ccccc32)c1	x	x	x	x	35.5µM	x
COc1cc(C(=O)NCC(c2cccs2)N2CCOCC2)ccc1OCc1ccccc1 (centres undefined)	x	n	x	x	x	x
Cc1ccc2c(c1)c(C)cc[n+]2Cc1ccccc1	50µM	n	n	n	n	n
COc1ccc(Oc2ncc3ncc(=O)n(C4CC4)c3n2)cc1	n[0.501 µM]	x	n	x	x	x
CN(/N=C/C=C/c1ccccc1)c1cc(=O)n(C)c(=O)[nH]1	n	n	u	n	u	n
Clc1ccccc1C1=CC(c2ccco2)n2ncnc2N1 (centres undefined)	35µM	n	n	n	n	n
CCOC(=O)c1cnc2c(OC)cccc2c1N1CCN(c2ccc(OC)cc2)CC1	u	24µM	u	u	n[11.4 µM]	11µM
O=C(O)c1cn(-c2ccccc2)nc1-c1ccc(F)cc1	n	n	n	n	n	n
Cn1c(=O)c([N+](=O)[O-])c(-n2ccnc2)c2ccccc21	u	n	56µM	n	n	n
CCC(C)NC(=O)C1CCN(S(=O)(=O)c2cc([N+](=O)[O-])ccc2Cl)CC1 (centres undefined)	n	n	n	n	n	n
COc1ccccc1CNS(=O)(=O)c1ccc2[nH]cc(C(=O)O)c(=O)c2c1	n	n	n	u	39.8µM	n
C=CCOc1ccc2c3c(c(=O)oc2c1)CCCC3	x	n	x	n	n	x
CCCCN(CCCC)C(=O)c1cc2c(=O)n3ccccc3nc2s1	n	x	x	n	n	n
O=C(Nc1ccc2c(c1)nc1n2CCN(Cc2ccccc2)C1)c1cccs1	u	n	n	n	n	u
COc1ccc(S(=O)(=O)N2c3ccc(Cl)cc3[C@](O)(c3ccccc3Cl)[C@@H]2C(=O)N2CCC[C@H]2C(N)=O)cc1OC	n[12.7 µM]	x	u	x	x	x
N=C1S/C(=C\c2cn[nH]c2-c2ccc(F)cc2)C(=O)N1c1ccccc1F	n	27µM	n	n	89µM	n

High-throughput results: PubChem BioAssay, National Center for Advancing Translational Sciences (NCATS)
